# According to PubChem BioAssay AID1053119 (Broad Institute, 2014):
# Potency and affinity values are given separately. Results filed as inconclusive are left out. A call without a number means that no potency is given here. The source made the active and inactive calls.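 Rule for the calls: active = signal loss from cell killing with fitted potency at or below twice the top valid dose; inconclusive = flat drop of 30 to 70%, or unreliable curve fit; inactive = opposite direction, flat within 30%, or weaker potency.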
# Test: viability loss in A549 lung cancer cells – cell-based, cherry-picks, 26 µM top dose, cytotoxicity control, dose response (AID 1053119)
# Conditions: CellTiter-Glo ATP luminescence, 72 h; series mostly up to 26 µM
smiles,measurement,value
C=C1C(=O)O[C@@H]2C[C@@H](C)[C@@H]3C=CC(=O)[C@@]3(C)[C@@H](O)[C@H]12,outcome,inactive
